# Test results published in PubChem BioAssay (NCI).
# The panel holds about 79,000 compounds, 15% with a hit somewhere; the sample as a whole holds those more often. Unmarked numbers belong to inactive results. The source made the active and inactive calls. Cut-off read from the data, not from the text of the source: active = growth inhibition above about 70%; inactive = the rest.
# Assays:
# [1] = NCI Yeast Anticancer Drug Screen. Data for the rad52 strain (AID 147);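 note: 0% = growth of vehicle-treated control cultures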; conditions: S. cerevisiae rad52 mutant growth inhibition, hits give high values
# In short: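 Inhibition of yeast growth, referenced to vehicle controls, was the measured output for a strain with defective DNA damage repair.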
# [2] = NCI Yeast Anticancer Drug Screen. Data for the wt1 strain (AID 149);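 note: 0% = growth of vehicle-treated wt1 cultures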; conditions: S. cerevisiae wt1 strain (SPY 50644) growth inhibition, hits give high values
# In short: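 The wt1 strain was treated with compounds, and growth was compared with vehicle-treated cultures to give inhibition.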
# [3] = NCI Yeast Anticancer Drug Screen. Data for the rad50EPP+ strain (AID 151);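 note: 0% = growth of vehicle-treated control cultures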; conditions: S. cerevisiae rad50 mutant strain, hits give high values
# In short: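 Genetically defined yeast (rad50EPP+, DNA damage repair alteration) is grown with compound, and inhibition of growth is expressed relative to vehicle-treated controls.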
# [4] = NCI Yeast Anticancer Drug Screen. Data for the mgt1 strain (AID 153); conditions: S. cerevisiae mgt1 mutant growth inhibition, hits give high values
# In short: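 In the mgt1 strain, test compounds were added and growth inhibition was determined relative to vehicle-treated controls.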
# [5] = NCI Yeast Anticancer Drug Screen. Data for the rad50 strain (AID 155);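 note: 0% = growth of vehicle-only cultures of the same strain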; conditions: S. cerevisiae rad50 strain growth inhibition, hits give high values
# In short: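 Cells are treated with compound, grown, and their growth is then scored against vehicle-only cultures of the same repair-deficient yeast strain.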
# [6] = NCI Yeast Anticancer Drug Screen. Data for the mec2-1 strain (AID 157); conditions: S. cerevisiae mec2-1 strain, hits give high values
# In short: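 Each compound was tested on mec2-1 yeast, a strain altered in DNA damage repair or cell cycle control. Growth inhibition is reported relative to vehicle.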
# [7] = NCI Yeast Anticancer Drug Screen. Data for the rad14 strain (AID 159);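 note: 0% = growth of vehicle-treated control cultures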; conditions: S. cerevisiae rad14 strain growth inhibition, hits give high values
# In short: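 Readout: yeast growth inhibition, referenced to vehicle-only cultures. Strain bears a defined alteration in DNA damage repair.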
# [8] = NCI Yeast Anticancer Drug Screen. Data for the sgs1 mgt1 strain (AID 161);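 note: 0% = growth of cultures given vehicle only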; conditions: S. cerevisiae sgs1 mgt1 strain, hits give high values
# In short: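 Genetically altered yeast, compound exposure, growth inhibition relative to vehicle.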
# [9] = NCI Yeast Anticancer Drug Screen. Data for the CLN2oe strain (AID 163);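 note: 0% = growth of vehicle-only control cultures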; conditions: S. cerevisiae CLN2oe strain, hits give high values
# In short: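 First, the altered yeast strain was treated with each compound; second, its growth was measured; finally, inhibition was derived by comparison with vehicle controls.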
# [10] = NCI Yeast Anticancer Drug Screen. Data for the cln2 rad14 strain (AID 165);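 note: 0% = growth equal to vehicle treated cultures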; conditions: S. cerevisiae cln2 rad14 strain, hits give high values
# In short: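 Test compounds were added to cln2 rad14 yeast cultures; inhibition of growth was then determined by comparison with vehicle treatment.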
# [11] = NCI Yeast Anticancer Drug Screen. Data for the bub3 strain (AID 167); conditions: S. cerevisiae bub3 mutant strain, hits give high values
# In short: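 Part of a panel of yeast mutants defective in DNA damage repair or cell cycle regulation. Each strain is grown with compound, and inhibition is calculated relative to solvent-treated cultures.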
# [12] = NCI Yeast Anticancer Drug Screen. Data for the wt2 strain (AID 169);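 note: 0% = growth of vehicle-treated yeast cultures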; conditions: S. cerevisiae wt2 strain growth inhibition, hits give high values
# In short: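 The panel's yeast strains carry defined changes in DNA repair or cell cycle genes. Each strain is grown with compound, and growth loss is scored relative to vehicle.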
# [13] = NCI Yeast Anticancer Drug Screen. Data for the sgs1 strain (AID 173);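 note: 0% = growth of vehicle-only control cultures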; conditions: S. cerevisiae sgs1 mutant, hits give high values
# In short: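 Vehicle-treated cultures served as reference for growth inhibition of a yeast strain altered in DNA damage repair or cell cycle control after compound exposure.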
# [14] = NCI Yeast Anticancer Drug Screen. Data for the mlh1 rad18 strain (AID 175); conditions: S. cerevisiae mlh1 rad18 strain growth inhibition, hits give high values
# In short: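 Inhibition values reflect reduced growth of mutant yeast versus vehicle-treated controls following compound exposure; the mutations affect DNA damage repair.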
# [15] = NCI Yeast Anticancer Drug Screen. Data for the rad18 strain (AID 177); conditions: S. cerevisiae rad18 mutant growth inhibition, hits give high values
# In short: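 Steps: expose repair-mutant yeast to compound; measure growth; express as inhibition relative to vehicle control.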
# [16] = NCI Yeast Anticancer Drug Screen. Data for the mlh1 strain (AID 171);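 note: 0% = growth of vehicle-treated control cultures of the same strain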; conditions: S. cerevisiae mlh1 strain growth inhibition, hits give high values
# In short: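 Inhibition values reflect reduced yeast growth in the presence of compound, referenced to vehicle controls, using a strain chosen for its alteration in DNA repair or cell cycle control.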
# [17] = at 5.0 µM (retest, dose inferred, filed as 0.5)
# [18] = at 50.0 µM (retest, dose inferred, filed as 5.0)
structure (smiles),measurement,setting,value
CC(C)C1=CC2=C[C@H](O)[C@H]3C(C)(C)CCC[C@]3(C)C2=C(O)C1=O,growth inhibition,[1]; at 1.2 µM,7%
same,growth inhibition,[1]; at 3.7 µM,38%
same,growth inhibition,[1]; at 11.0 µM,99% (active)
same,growth inhibition,[1]; at 33.0 µM,99% (active)
same,growth inhibition,[1]; at 100.0 µM,94% (active)
same,growth inhibition,[2]; at 1.2 µM,-3%
same,growth inhibition,[2]; at 3.7 µM,13%
same,growth inhibition,[2]; at 11.0 µM,99% (active)
same,growth inhibition,[2]; at 33.0 µM,99% (active)
same,growth inhibition,[2]; at 100.0 µM,94% (active)
same,growth inhibition,[3]; at 1.2 µM,0%
same,growth inhibition,[3]; at 3.7 µM,19%
same,growth inhibition,[3]; at 11.0 µM,69%
same,growth inhibition,[3]; at 33.0 µM,97% (active)
same,growth inhibition,[3]; at 100.0 µM,94% (active)
same,growth inhibition,[4]; at 1.2 µM,-3%
same,growth inhibition,[4]; at 3.7 µM,-7%
same,growth inhibition,[4]; at 11.0 µM,99% (active)
same,growth inhibition,[4]; at 33.0 µM,99% (active)
same,growth inhibition,[4]; at 100.0 µM,95% (active)
same,growth inhibition,[5]; at 1.2 µM,-6%
same,growth inhibition,[5]; at 3.7 µM,13%
same,growth inhibition,[5]; [17],29%
same,growth inhibition,[5]; at 11.0 µM,98% (active)
same,growth inhibition,[5]; at 33.0 µM,98% (active)
same,growth inhibition,[5]; [18],98% (active)
same,growth inhibition,[5]; at 50.0 µM,92.8% (active)
same,growth inhibition,[5]; at 100.0 µM,93% (active)
same,growth inhibition,[6]; at 1.2 µM,-3%
same,growth inhibition,[6]; at 3.7 µM,-1%
same,growth inhibition,[6]; [17],54%
same,growth inhibition,[6]; at 11.0 µM,95% (active)
same,growth inhibition,[6]; at 33.0 µM,99% (active)
same,growth inhibition,[6]; [18],99% (active)
same,growth inhibition,[6]; at 50.0 µM,93.5% (active)
same,growth inhibition,[6]; at 100.0 µM,96% (active)
same,growth inhibition,[7]; at 1.2 µM,6%
same,growth inhibition,[7]; at 3.7 µM,23%
same,growth inhibition,[7]; at 11.0 µM,100% (active)
same,growth inhibition,[7]; at 33.0 µM,99% (active)
same,growth inhibition,[7]; at 100.0 µM,95% (active)
same,growth inhibition,[8]; [17],68%
same,growth inhibition,[8]; [18],98% (active)
same,growth inhibition,[8]; at 50.0 µM,93.3% (active)
same,growth inhibition,[9]; at 1.2 µM,-4%
same,growth inhibition,[9]; at 3.7 µM,4%
same,growth inhibition,[9]; at 11.0 µM,76% (active)
same,growth inhibition,[9]; at 33.0 µM,99% (active)
same,growth inhibition,[9]; at 100.0 µM,95% (active)
same,growth inhibition,[10]; [17],8%
same,growth inhibition,[10]; [18],98% (active)
same,growth inhibition,[10]; at 50.0 µM,91.5% (active)
same,growth inhibition,[11]; at 1.2 µM,2%
same,growth inhibition,[11]; at 3.7 µM,9%
same,growth inhibition,[11]; [17],41%
same,growth inhibition,[11]; at 11.0 µM,79% (active)
same,growth inhibition,[11]; at 33.0 µM,99% (active)
same,growth inhibition,[11]; [18],98% (active)
same,growth inhibition,[11]; at 50.0 µM,92.3% (active)
same,growth inhibition,[11]; at 100.0 µM,96% (active)
same,growth inhibition,[12]; at 1.2 µM,15%
same,growth inhibition,[12]; at 3.7 µM,57%
same,growth inhibition,[12]; at 11.0 µM,99% (active)
same,growth inhibition,[12]; at 33.0 µM,98% (active)
same,growth inhibition,[12]; at 100.0 µM,96% (active)
same,growth inhibition,[13]; at 1.2 µM,8%
same,growth inhibition,[13]; at 3.7 µM,15%
same,growth inhibition,[13]; at 11.0 µM,99% (active)
same,growth inhibition,[13]; at 33.0 µM,98% (active)
same,growth inhibition,[13]; at 100.0 µM,95% (active)
same,growth inhibition,[14]; [17],62%
same,growth inhibition,[14]; [18],98% (active)
same,growth inhibition,[14]; at 50.0 µM,92.3% (active)
same,growth inhibition,[15]; at 1.2 µM,-6%
same,growth inhibition,[15]; at 3.7 µM,27%
same,growth inhibition,[15]; at 11.0 µM,99% (active)
same,growth inhibition,[15]; at 33.0 µM,99% (active)
same,growth inhibition,[15]; at 100.0 µM,92% (active)
CC(=O)Nc1ccc2c(c1)C(=Nc1ccc(C(=O)O)cc1)c1ccccc1-2,growth inhibition,[1]; at 1.2 µM,-4%
same,growth inhibition,[1]; at 3.7 µM,-2%
same,growth inhibition,[1]; at 11.0 µM,4%
same,growth inhibition,[1]; at 33.0 µM,47%
same,growth inhibition,[1]; at 100.0 µM,96% (active)
same,growth inhibition,[2]; at 1.2 µM,1%
same,growth inhibition,[2]; at 3.7 µM,6%
same,growth inhibition,[2]; at 11.0 µM,5%
same,growth inhibition,[2]; at 33.0 µM,13%
same,growth inhibition,[2]; at 100.0 µM,51%
same,growth inhibition,[3]; at 1.2 µM,0%
same,growth inhibition,[3]; at 3.7 µM,7%
same,growth inhibition,[3]; at 11.0 µM,28%
same,growth inhibition,[3]; at 33.0 µM,67%
same,growth inhibition,[3]; at 100.0 µM,92% (active)
same,growth inhibition,[4]; at 1.2 µM,-2%
same,growth inhibition,[4]; at 3.7 µM,-5%
same,growth inhibition,[4]; at 11.0 µM,-5%
same,growth inhibition,[4]; at 33.0 µM,3%
same,growth inhibition,[4]; at 100.0 µM,91% (active)
same,growth inhibition,[5]; at 1.2 µM,-1%
same,growth inhibition,[5]; at 3.7 µM,0%
same,growth inhibition,[5]; [17],6%
same,growth inhibition,[5]; at 11.0 µM,9%
same,growth inhibition,[5]; at 33.0 µM,47%
same,growth inhibition,[5]; [18],52%
same,growth inhibition,[5]; at 50.0 µM,91% (active)
same,growth inhibition,[5]; at 100.0 µM,95% (active)
same,growth inhibition,[6]; at 1.2 µM,1%
same,growth inhibition,[6]; at 3.7 µM,4%
same,growth inhibition,[6]; [17],-3%
same,growth inhibition,[6]; at 11.0 µM,9%
same,growth inhibition,[6]; at 33.0 µM,22%
same,growth inhibition,[6]; [18],57%
same,growth inhibition,[6]; at 50.0 µM,65.8%
same,growth inhibition,[6]; at 100.0 µM,78% (active)
same,growth inhibition,[7]; at 1.2 µM,-2%
same,growth inhibition,[7]; at 3.7 µM,1%
same,growth inhibition,[7]; at 11.0 µM,5%
same,growth inhibition,[7]; at 33.0 µM,30%
same,growth inhibition,[7]; at 100.0 µM,97% (active)
same,growth inhibition,[8]; [17],-15%
same,growth inhibition,[8]; [18],6%
same,growth inhibition,[8]; at 50.0 µM,74% (active)
same,growth inhibition,[9]; at 1.2 µM,1%
same,growth inhibition,[9]; at 3.7 µM,-11%
same,growth inhibition,[9]; at 11.0 µM,3%
same,growth inhibition,[9]; at 33.0 µM,14%
same,growth inhibition,[9]; at 100.0 µM,47%
same,growth inhibition,[10]; [17],-8%
same,growth inhibition,[10]; [18],8%
same,growth inhibition,[10]; at 50.0 µM,43.9%
same,growth inhibition,[11]; at 1.2 µM,-2%
same,growth inhibition,[11]; at 3.7 µM,-5%
same,growth inhibition,[11]; [17],-7%
same,growth inhibition,[11]; at 11.0 µM,0%
same,growth inhibition,[11]; at 33.0 µM,11%
same,growth inhibition,[11]; [18],23%
same,growth inhibition,[11]; at 50.0 µM,91.6% (active)
same,growth inhibition,[11]; at 100.0 µM,50%
same,growth inhibition,[16]; at 1.2 µM,-3%
same,growth inhibition,[16]; at 3.7 µM,1%
same,growth inhibition,[16]; at 11.0 µM,2%
same,growth inhibition,[16]; at 33.0 µM,15%
same,growth inhibition,[16]; at 100.0 µM,90% (active)
same,growth inhibition,[13]; at 1.2 µM,-1%
same,growth inhibition,[13]; at 3.7 µM,2%
same,growth inhibition,[13]; at 11.0 µM,9%
same,growth inhibition,[13]; at 33.0 µM,25%
same,growth inhibition,[13]; at 100.0 µM,95% (active)
same,growth inhibition,[14]; [17],-7%
same,growth inhibition,[14]; [18],73% (active)
same,growth inhibition,[14]; at 50.0 µM,91.1% (active)
same,growth inhibition,[15]; at 1.2 µM,5%
same,growth inhibition,[15]; at 3.7 µM,15%
same,growth inhibition,[15]; at 11.0 µM,47%
same,growth inhibition,[15]; at 33.0 µM,85% (active)
same,growth inhibition,[15]; at 100.0 µM,96% (active)
